mHTT-CaM PPI inh: disrupts binding of mutant huntingtin to calmodulin | inhibition, % at 15 µM | hit rate 3.6% among 190,000 | AlphaScreen His-mHTT/GST-CaM binding, luminescence | AID 1671202 | P42858;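 also: 0% = both proteins with DMSO and 100% = one protein alone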
Pf apPOL block: Pf-apPOL DNA polymerase inhibition; Recombinant Pf-apPOL, molecular beacon fluorescence, 1.5 h; inhibition, % at 10 µM; hit rate 0.25% among 210,000; AID 1794808
The depositor's hits bear a star; · = no result given; + = active, no number; ! = not active in a repeat. Hits are enriched below; roughly 3.6% of the tested compounds scored in any of these assays. Rule as the data show it: active = inhibition above about 50%; inactive = the rest.

SMILES | mHTT-CaM PPI inh | Pf apPOL block
O=S(=O)(c1ccc(Cl)cc1)n1nccc1C=Cc1cccs1 | · | 11.2
Cc1c(C2N=C(N)Nc3nc4ccccc4n32)c2ccccc2n1C (centres undefined) | 15.1 | ·
Cc1cccc(NC(=O)CN(C)S(=O)(=O)c2ccc3[nH]c4c(c3c2)CCCC4)c1 | 63.9* | 2.7
O=C(c1cc2c(s1)CCC(C(=O)N1CCCC1)C2)N1CCCCC1 (centres undefined) | -7.0 | -0.1
Cc1ccnc(N2CCC(C(=O)NC(C)c3ccc4c(c3)OCCO4)CC2)n1 (centres undefined) | -0.2 | 4.8
Cc1cccc(C2=NN(c3ccccc3)[C@H](CO)[C@H]2c2ccc(Cl)cc2)c1 | 91.5* | -3.3
O=[N+]([O-])c1cc2c(cc1C1N(Cc3ccccc3)CCN1Cc1ccccc1)OCO2 | 60.0* | 3.1
Cc1cc([N+](=O)[O-])cc(/C=C2\C(=O)NN(c3ccc(Br)cc3)C2=O)c1O | 12.0 | -0.2
CCc1ccc(N2N=C(C)/C(=C\c3ccc(N(C)C)cc3)C2=O)cc1 | 70.0* | -1.2
O=C1c2ccccc2C(=O)N1CC1NCCc2ccccc21 (centres undefined) | -0.5 | -0.6
CCc1nn2cc(-c3ccc(Cl)cc3)nc2s1 | -9.0 | -8.1
O=C(c1ccc2c(c1)Sc1ncccc1C(=O)N2C1CC1)N1CCCCC1 | 0.2 | 0.8
COc1cccc(C=C2Oc3cc(OC(=O)C(C)(C)C)ccc3C2=O)c1 | -5.7 | -4.0
Cc1ccc(S(=O)(=O)N2CC=C(c3cn(C)c4ncccc34)CC2)cc1Cl | 64.8* | -1.4
COc1ccc(CC(=O)Nc2sc3c(c2C(N)=O)CCCCCC3)cc1OC | 5.5 | -1.4
Cc1nc(CC(=O)NC2CCc3[nH]c4cc(Cl)cc(Cl)c4c3C2)c(C)s1 (centres undefined) | 77.6* | 0.7
Cn1c(=O)[nH]cc(C(=O)Nc2ccccc2-c2ccccc2)c1=O | -8.6 | 0.1
COc1ccc(NC(=O)C2CC(=O)NC(Nc3nc(C)c4ccccc4n3)=N2)cc1 (centres undefined) | 32.7 | -12.9
Cn1nc(-c2nc(Cc3ccccc3)no2)c2c1CCN(C(=O)Cc1cccnc1)C2 | 15.0 | -1.9
COc1ccc(-n2nc3c(c2NC(=O)/C=C/c2ccc(OC)c(OC)c2)CS(=O)(=O)C3)cc1 | 13.0 | -1.8
O=C(Nc1cccn2nc(C3CCC3)nc12)c1ccncc1 | -7.8 | 0.9
COc1ccc(OC)c(CNC(=O)c2ccc3[nH]c4c(c3c2)CN(C(C)=O)CC4)c1 | 43.7 | 7.7
CC(C)N1CCC2(CC1)N=C(c1cc(Cl)ccc1O)CC(c1ccccc1O)N2 (centres undefined) | 32.1 | 4.8
CC(C)(C)OC(=O)N1CCC(CNS(=O)(=O)c2ccc3c(c2)OCCO3)CC1 | · | 63.3*!
Cn1cnnc1C1CCCCN1C(=O)Cc1c[nH]c2ccccc12 (centres undefined) | 3.8 | 91.3*
SMILES | mHTT-CaM PPI inh | Pf apPOL block
Cc1ccc(S(=O)(=O)N2CCc3c(c(-c4nc(C5CC5)no4)nn3C)C2)cc1C | 25.5 | -1.1
C=CCOc1ccccc1CNc1ccc(C)cc1 | 54.2* | -0.2
O=C(NCc1ccc2c(c1)OCO2)c1ccc2nc(-c3ccccn3)c(-c3ccccn3)nc2c1 | 7.9 | 61.0*
O=C(Nc1ccccc1C(=O)Nc1ccccc1C(=O)O)c1ccccc1 | 80.5* | -21.3
O=S(=O)(c1ccc(F)cc1)N1CCC(c2noc(-c3ccc(F)cc3)n2)CC1 | -2.1 | -8.3
O=C1NN(c2ccccc2)C(=O)C2C(c3ccccc3)C=CC(c3ccccc3)C12 (centres undefined) | 24.0 | 2.1
COc1cccc(NC(=O)CSc2nnc(Cc3ccccc3)n2C)c1 | 73.3* | 0.5
CC(=O)N1CCc2ccc(C(=O)N3CCOCC3)cc21 | -6.2 | -3.4
C=CCNc1nc(-c2c(C)nc3ccccn23)cs1 | 8.9 | 14.1
CC(=O)c1ccc(NC(=O)COc2cccc3ccc(N4CCCC4)nc23)cc1 | -15.6 | -1.1
O=C1Nc2ccc(Br)cc2C(c2ccccc2Cl)C1N1CCCCC1 (centres undefined) | 80.0* | -6.8
COc1cc(OC)c(OC)cc1CNc1ccc([N+](=O)[O-])cc1C | 4.5 | -10.0
Cc1c(C(=O)O)oc2ccc(S(=O)(=O)N(C)C3CCCCC3)cc12 | -1.0 | -1.2
COc1cccc(C2CC(=O)Nc3c2c(C)nn3-c2nc3ccccc3s2)c1 (centres undefined) | -4.7 | -0.6
O=C1C(=Cc2ccc(Br)cc2)Oc2c1ccc1c2CN(Cc2ccncc2)CO1 | 11.6 | -35.6
c1ccc(CN2CCc3nc(N4CCCC4)ncc3C2)cc1 | 48.0 | 6.1
CCCN1CN(Cc2ccco2)CNC1=S | -6.1 | ·
Cc1nc2c(ccc3nc(NC(=O)c4ccc5c(c4)OCCO5)sc32)s1 | 68.6* | 1.3
COc1cccc2c1OC1(C=C2)N(C)c2ccc([N+](=O)[O-])cc2C1(C)C (centres undefined) | 8.0 | 4.7
Cc1cc(C)c2nc(C)cc(Nc3ccc(C(=O)O)cc3)c2c1 | 3.3 | -14.0
CCCn1ccc2oc(C)c(C(=O)N3CCN(c4ccccc4F)CC3)c2c1=O | 17.3 | -3.3
Cc1ccc(F)cc1S(=O)(=O)N1CCC2(C1)NCc1ccccc1NC2=NC(C)(C)C (centres undefined) | 69.6* | -1.7
Cc1ccc(N(C)S(=O)(=O)c2ccc3[nH]cc(C(=O)N4CCCCCC4)c(=O)c3c2)cc1C | 58.0* | -7.1
COc1ccc(-c2coc3c(C)c4oc(=O)c5c(c4cc23)CCC5)cc1 | 2.0 | -4.0
Cc1[nH]c2ccccc2c1/C=N\Nc1nc2ccccc2[nH]1 | + | ·
SMILES | mHTT-CaM PPI inh | Pf apPOL block
Cc1ccc(CN2C(=O)C(=O)c3cc(Br)ccc32)cc1 | 51.0* | -0.2
C[C@H]1[C@@H](OC(=O)Oc2ccc([N+](=O)[O-])cc2)CC[C@@]23CCCN2C(=O)CCC[C@@H]13 | 9.7 | -8.7
O=C(O)CN1C(=O)C(=Cc2ccccc2O)SC1=S | 17.2 | 0.1
O=C(Nc1nc2c(s1)CN(C(=O)c1cc(C3CC3)on1)CC2)c1ccco1 | -9.8 | -2.3
CC(=O)N1CCc2[nH]c3ccc(C(=O)NCc4ccc(N5CCCC5)cc4)cc3c2C1 | 88.6* | -1.6
COc1ccccc1NC(=O)c1cccc2c1C(=O)c1ccccc1-2 | 21.1 | -1.8
O=C(O)c1cccc(NC2=CC(=NS(=O)(=O)c3cccs3)c3ccccc3C2=O)c1 | 44.0 | 22.0
CCN(CC)CCSc1nc2ccc(OC)cc2[nH]1 | 26.0 | 4.7
CC(C)C(=O)N1CCc2ccc(NC(=O)c3ccccc3C(F)(F)F)cc2C1 | 14.2 | 88.2*
O=C1CC(c2ccccc2)CC2=C1C(c1ccc(C(F)(F)F)cc1)Nc1ccccc1N2 (centres undefined) | 86.0* | -2.5
CN1CCN(CCCNC(=O)c2noc3c2CCCCC3)CC1 | 7.6 | -3.8
CCCOc1ccc(C2Nc3ccc4ncccc4c3C3=C2C(=O)CCC3)cc1 (centres undefined) | 58.0* | 0.2
COc1ccc(NC(=O)CSc2ncccc2C(=O)NCc2cccnc2)c(OC)c1 | 4.0 | -3.1
Cc1ccc(S(=O)(=O)N2CCc3nc(NC(=O)c4cccnc4)sc3C2)cc1 | -0.6 | -3.8
O=C(Nc1ccc(Nc2ccccc2)cc1)c1ccccc1F | 33.3 | -2.0
Cc1ccnc(Nc2nc(C)c(C(=O)N3CCC(C)CC3)s2)c1 | 15.1 | -3.8
Cn1nc(C(=O)NCc2ccccc2)c2c1CCN(C(=O)Cc1ccc(F)cc1)C2 | 78.0* | -5.7
O=C(c1ccc2c(c1)OCO2)N1CCC(Nc2ncnc3c2CCC3)C1 (centres undefined) | -6.2 | -3.1
Cc1ccccc1N1CCC(C(=O)NCC2CCCO2)C1=O (centres undefined) | -3.9 | -3.6
Cc1ccc(-n2ncc3c(=O)[nH]c(SCC(=O)O)nc32)cc1C | 10.0 | 72.0*
Cc1cc(C)c2oc(-c3cccc(N)c3C)nc2c1 | 28.9 | -2.0
CCCCOc1ccc(S(=O)(=O)NCc2ccccc2)cc1 | -21.5 | -1.6

Compound activity as filed in PubChem BioAssay.
